In PubChem BioAssay AID720697 (Broad Institute, 2013):
Results with a measured potency or affinity are listed apart. Inconclusive results are not listed. Calls of active or inactive are those of the source.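 How the source made its calls: active means signal loss with fitted half-maximal concentration at or below twice the top valid tested dose in every test run; inconclusive means runs disagree, flat 30 to 70% signal loss, or poor fit; inactive means all runs flat, opposite direction, or potency beyond limit.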

Assay: HEK293T cytotoxicity, dose response, cytotoxicity control for miR-122 modulator project, cell-based, inhibitor set, cherry-pick, set 2 (AID 720697)
Details: HEK293T viability, CellTiter-Glo luminescence, 48 h; series mostly up to 26 µM

Structure (SMILES)	outcome
C/C=C/c1ccc([C@@H]2[C@@H](CN(C)C(=O)CC)N(C(=O)NC(C)C)[C@H]2CO)cc1	inactive
CNC(=O)C[C@H]1CC[C@@H]2[C@H](COc3ccc(NS(=O)(=O)c4ccc(F)cc4)cc3C(=O)N2C)O1	inactive
COc1ccc(CNC(=O)C[C@H]2CC[C@H]3[C@H](COc4ccc(NC(=O)C(C)C)cc4C(=O)N3C)O2)cc1	inactive
O=C(c1cccnc1)N1C[C@H]2[C@@H](c3ccccc31)[C@H](CO)N2C(=O)Nc1ccccc1Cl	inactive
Cc1cccc(NC(=O)c2sc3nc(-c4ccc(F)cc4)cn3c2C)n1	inactive
Cc1cc(C(=O)Nc2cccc(O)c2)co1	inactive
CNC(=O)C[C@H]1CC[C@@H]2[C@H](COc3ccc(NC(=O)c4cccc(OC)c4)cc3C(=O)N2C)O1	inactive
CNC(=O)C[C@H]1CC[C@H]2[C@H](COc3ccc(NC(=O)c4cccc(F)c4)cc3C(=O)N2C)O1	inactive
CC(C)CC#Cc1ccc2c(c1)O[C@H](CN(C)C(=O)c1cnccn1)[C@H](C)CN([C@@H](C)CO)S2(=O)=O	inactive
Cc1nn(C)cc1NC(=O)C[C@@H]1CC[C@H]2[C@@H](COc3ccc(NC(=O)Nc4cccc(Cl)c4)cc3C(=O)N2C)O1	inactive
CCS(=O)(=O)Nc1ccc2c(c1)C(=O)N(C)C[C@@H](OC)[C@H](C)CN(CC1CCCC1)[C@H](C)CO2	inactive
CNC(=O)C[C@@H]1CC[C@@H]2[C@H](COc3ccc(NC(=O)NC(C)C)cc3C(=O)N2C)O1	inactive
CO[C@H]1CN(C)C(=O)c2cc(NC(=O)Nc3ccc(Cl)c(Cl)c3)ccc2OC[C@@H](C)NC[C@@H]1C	inactive
